# Test results: PubChem BioAssay (EPA / NIEHS)
# Activity calls are given as the source filed them. The calls were made as follows: active = hit-call score of the fitted dose curve at least 0.9, where 1 is the maximum; inactive = score below 0.9.
# Tests used:
# [1] = CEETOX_H295R_TESTO: CeeTox H295R High-throughput Steroidogenesis Assay for Testosterone (TESTO) (AID 2283457); conditions: actives raise or lower the signal;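 as to AC50: cells exposed to chemicals for 48 h before medium collection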
# In short: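 Readout: testosterone quantified by HPLC-MS/MS (C18, ESI positive) after MTBE liquid-liquid extraction of culture medium. Cells were H295R, 48 h chemical exposure per OECD 456 with modifications. Gain or loss of signal fitted relative to DMSO.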
# [2] = read-out: Fatty acid synthase (Homo sapiens) (UniProt P49327); assay: LTEA_HepaRG_FASN: Life Technologies and Expression Analysis (LTEA) Assay for Fatty Acid Synthase (FASN) using HepaRG (AID 2283448); conditions: mRNA level, 48 h; actives raise or lower the signal
# In short: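 HepaRG, 48 h exposure, 8-pt half-log series top 100 uM, 0.5% DMSO vehicle, duplicates. Readout: FASN transcript by Fluidigm qRT-PCR; housekeeping-normalized; bidirectional curve fit vs DMSO baseline.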
# [3] = read-out: Cyclin Dependent Kinase Inhibitor 1A (CDKN1A), CDKN1A (gene 1026); assay: LTEA_HepaRG_CDKN1A: Life Technologies and Expression Analysis (LTEA) Assay for Cyclin Dependent Kinase Inhibitor 1A (CDKN1A) using HepaRG (AID 2283450); conditions: mRNA level, 48 h; actives raise or lower the signal
# In short: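 HepaRG, 48 h dosing, 8-pt half-log series from 100 uM top, 0.5% DMSO vehicle, duplicates. Readout: TaqMan qRT-PCR of CDKN1A transcript, housekeeping-normalized (ACTB, GAPDH, POLR2A). Up/down curve fit relative to DMSO.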
# [4] = read-out: Cyclin D1 (CCND1), CCND1 (gene 595); assay: LTEA_HepaRG_CCND1: Life Technologies and Expression Analysis (LTEA) Assay for Cyclin D1 (CCND1) using HepaRG (AID 2283451); conditions: mRNA level, 48 h; actives raise or lower the signal
# In short: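 qRT-PCR (Fluidigm 96.96 array) read-out of transcript level, housekeeping-normalized (ACTB/GAPDH/POLR2A). HepaRG cells, 48 h chemical exposure, 8-point half-log series from 100 uM, 0.5% DMSO vehicle; gain or loss relative to DMSO baseline.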
# [5] = read-out: catalase (CAT), CAT (gene 847); assay: LTEA_HepaRG_CAT: Life Technologies and Expression Analysis (LTEA) Assay for catalase (CAT) using HepaRG (AID 2283452); conditions: mRNA level, 48 h; actives raise or lower the signal
# In short: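 Expression of CAT was quantified by TaqMan qRT-PCR with ACTB/GAPDH/POLR2A normalization after 48 h chemical exposure of HepaRG. Eight-point half-log series, top 100 uM, in 0.5% DMSO; gain or loss fitted against vehicle.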
# [6] = read-out: flavin-containing dimethylaniline monooxygenases 3 (FMO3), FMO3 (gene 2328); assay: LTEA_HepaRG_FMO3: Life Technologies and Expression Analysis (LTEA) Assay for flavin-containing dimethylaniline monooxygenases 3 (FMO3) using HepaRG (AID 2283453); conditions: mRNA level, 48 h; actives raise or lower the signal
# In short: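 Eight-point concentration-response in serum-free HepaRG cultures (top 100 uM, 0.5% DMSO, 48 h). Read-out: FMO3 mRNA level normalized to three endogenous control genes, fitted bidirectionally versus vehicle.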
# [7] = read-out: Cytochrome P450 (CYP1A1), CYP1A1 (gene 1543); assay: LTEA_HepaRG_CYP1A1: Life Technologies and Expression Analysis (LTEA) Assay for Cytochrome P450 (CYP1A1) using HepaRG (AID 2283454); conditions: mRNA level, 48 h; actives raise or lower the signal
# In short: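 qRT-PCR read-out: CYP1A1 transcript normalized to three housekeeping genes, fitted bidirectionally against 0.5% DMSO vehicle baseline. Human HepaRG cells, 48 h chemical exposure, 8-point half-log series topping at 100 uM.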
# [8] = read-out: CFLAR gene, CFLAR (gene 8837); assay: LTEA_HepaRG_CFLAR: Life Technologies and Expression Analysis (LTEA) Assay for CFLAR gene using HepaRG (AID 2283455); conditions: mRNA level, 48 h; actives raise or lower the signal
# In short: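 Transcript level by qRT-PCR (normalized to ACTB, GAPDH and POLR2A) after 48 h chemical exposure of HepaRG cells, top concentration 100 uM with half-log steps, 0.5% DMSO vehicle, duplicates; fitted bidirectionally against DMSO baseline.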
# [9] = read-out: Forkhead box O1 (FOXO1), FOXO1 (gene 2308); assay: LTEA_HepaRG_FOXO1: Life Technologies and Expression Analysis (LTEA) Assay for Forkhead box O1 (FOXO1) using HepaRG (AID 2283456); conditions: mRNA level, 48 h; actives raise or lower the signal
# In short: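 FOXO1 transcript quantified by qRT-PCR after 48 h chemical exposure (top 100 uM, half-log steps, 0.5% DMSO) of HepaRG cells, housekeeping-normalized (ACTB/GAPDH/POLR2A). Changes fitted in both directions relative to vehicle.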
# [10] = read-out: growth arrest and DNA damage 45 (GADD45A), GADD45A (gene 1647); assay: LTEA_HepaRG_GADD45A: Life Technologies and Expression Analysis (LTEA) Assay for growth arrest and DNA damage 45 (GADD45A) using HepaRG (AID 2283458); conditions: mRNA level, 48 h; actives raise or lower the signal
# In short: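 HepaRG, 48 h exposure, 8 conc. (top 100 uM, half-log steps), 0.5% DMSO vehicle, duplicates. Read-out: qRT-PCR mRNA level, housekeeping-normalized (ACTB/GAPDH/POLR2A). Curves fit bidirectionally vs DMSO baseline.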
# Fatty acid synthase (Homo sapiens), sequence (P49327 whole entry, looked up): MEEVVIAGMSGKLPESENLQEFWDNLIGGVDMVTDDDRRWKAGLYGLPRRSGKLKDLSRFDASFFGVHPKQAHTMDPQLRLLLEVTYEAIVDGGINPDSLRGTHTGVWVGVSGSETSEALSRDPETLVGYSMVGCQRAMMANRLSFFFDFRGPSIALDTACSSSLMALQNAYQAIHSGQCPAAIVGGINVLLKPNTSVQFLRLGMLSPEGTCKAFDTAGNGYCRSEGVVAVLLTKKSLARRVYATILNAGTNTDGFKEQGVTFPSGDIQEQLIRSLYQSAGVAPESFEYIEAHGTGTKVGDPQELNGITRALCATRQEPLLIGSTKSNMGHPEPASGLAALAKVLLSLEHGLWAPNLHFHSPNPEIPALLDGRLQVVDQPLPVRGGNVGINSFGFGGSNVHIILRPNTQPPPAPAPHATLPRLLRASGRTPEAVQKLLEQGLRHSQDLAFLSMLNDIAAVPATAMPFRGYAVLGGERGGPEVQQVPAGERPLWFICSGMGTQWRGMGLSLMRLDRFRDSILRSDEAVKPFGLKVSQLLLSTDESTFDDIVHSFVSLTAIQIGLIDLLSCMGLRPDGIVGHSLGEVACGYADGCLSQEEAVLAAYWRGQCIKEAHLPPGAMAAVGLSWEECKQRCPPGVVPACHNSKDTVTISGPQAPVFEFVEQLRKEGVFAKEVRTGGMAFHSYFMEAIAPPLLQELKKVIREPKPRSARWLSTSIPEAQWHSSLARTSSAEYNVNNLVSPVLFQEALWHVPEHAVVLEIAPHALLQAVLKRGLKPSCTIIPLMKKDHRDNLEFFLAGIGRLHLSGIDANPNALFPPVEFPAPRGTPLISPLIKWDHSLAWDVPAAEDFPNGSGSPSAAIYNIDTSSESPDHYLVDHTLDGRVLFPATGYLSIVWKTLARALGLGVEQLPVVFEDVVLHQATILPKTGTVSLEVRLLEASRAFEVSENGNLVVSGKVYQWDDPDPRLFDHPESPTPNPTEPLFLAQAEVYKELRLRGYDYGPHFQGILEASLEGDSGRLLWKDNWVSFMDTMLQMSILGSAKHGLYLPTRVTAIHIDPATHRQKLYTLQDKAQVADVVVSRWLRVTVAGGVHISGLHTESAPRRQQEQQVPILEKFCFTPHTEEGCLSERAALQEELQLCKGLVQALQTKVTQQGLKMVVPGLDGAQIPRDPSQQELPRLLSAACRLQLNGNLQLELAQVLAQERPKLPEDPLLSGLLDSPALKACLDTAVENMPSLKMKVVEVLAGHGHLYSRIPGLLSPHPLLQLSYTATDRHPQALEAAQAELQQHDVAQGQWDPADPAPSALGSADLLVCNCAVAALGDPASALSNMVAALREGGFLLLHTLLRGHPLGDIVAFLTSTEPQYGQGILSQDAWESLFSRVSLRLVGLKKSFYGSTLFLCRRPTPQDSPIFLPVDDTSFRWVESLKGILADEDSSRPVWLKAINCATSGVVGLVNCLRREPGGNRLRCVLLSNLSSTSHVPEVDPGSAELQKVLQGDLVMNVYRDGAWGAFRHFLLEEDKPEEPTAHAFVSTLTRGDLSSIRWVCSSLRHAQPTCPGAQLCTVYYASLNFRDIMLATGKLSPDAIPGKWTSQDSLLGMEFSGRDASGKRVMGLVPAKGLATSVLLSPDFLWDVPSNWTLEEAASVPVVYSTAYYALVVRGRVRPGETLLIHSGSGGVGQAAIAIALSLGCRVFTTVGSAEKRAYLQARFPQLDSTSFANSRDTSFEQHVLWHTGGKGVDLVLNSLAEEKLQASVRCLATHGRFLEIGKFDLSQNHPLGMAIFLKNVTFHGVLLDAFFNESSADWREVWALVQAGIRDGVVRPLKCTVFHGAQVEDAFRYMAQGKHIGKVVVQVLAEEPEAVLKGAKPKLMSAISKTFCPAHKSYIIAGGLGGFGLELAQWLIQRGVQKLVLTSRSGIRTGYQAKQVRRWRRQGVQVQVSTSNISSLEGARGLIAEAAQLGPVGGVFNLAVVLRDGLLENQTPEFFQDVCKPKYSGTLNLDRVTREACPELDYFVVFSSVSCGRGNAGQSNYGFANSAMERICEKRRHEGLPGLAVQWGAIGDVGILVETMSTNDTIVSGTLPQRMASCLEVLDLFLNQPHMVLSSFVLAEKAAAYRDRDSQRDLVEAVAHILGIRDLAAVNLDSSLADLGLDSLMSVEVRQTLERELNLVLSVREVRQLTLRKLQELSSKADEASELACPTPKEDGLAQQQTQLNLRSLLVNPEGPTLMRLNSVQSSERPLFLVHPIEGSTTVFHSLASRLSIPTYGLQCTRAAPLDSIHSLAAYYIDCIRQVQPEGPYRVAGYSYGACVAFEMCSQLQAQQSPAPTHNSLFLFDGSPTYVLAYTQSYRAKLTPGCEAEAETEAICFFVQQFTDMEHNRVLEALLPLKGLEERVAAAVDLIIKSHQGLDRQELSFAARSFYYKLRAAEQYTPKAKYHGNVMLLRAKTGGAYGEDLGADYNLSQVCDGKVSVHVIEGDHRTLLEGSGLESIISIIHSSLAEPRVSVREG
compound,measurement,setting,value
BrCc1cccc(Oc2ccccc2)c1,AC50,[1],34.5 µM (active)
CCC(C)c1cc([N+](=O)[O-])cc([N+](=O)[O-])c1OC(=O)OC(C)C (centres undefined),outcome,[1],inactive
Nc1ccc(N)c2c1C(=O)c1ccccc1C2=O,outcome,[1],inactive
CCOC(=O)[C@@H](C)Oc1ccc(Oc2nc3ccc(Cl)cc3o2)cc1,outcome,[1],inactive
CS(=O)(=O)OCCCCOS(C)(=O)=O,outcome,[2],inactive
same,outcome,[3],inactive
same,outcome,[4],inactive
same,outcome,[5],inactive
same,outcome,[6],inactive
same,outcome,[7],inactive
same,outcome,[8],inactive
same,outcome,[9],inactive
same,outcome,[10],inactive
OCc1cccc(Oc2ccccc2)c1,AC50,[1],50 µM (active)
